± gives the standard deviation of the averaged measurements. The full ranking holds about 4,100 sequences; the median of “arbitrary fluorescence units” is about 780, and the highest 2% start at about 22,000. What follows is part of a selection rich in the highest values, with near analogues and random picks from the rest.
The sequences below were run against T1, ETS1 (UniProt P14921) (assay: ETS1 binding intensity (PBM fluorescence), ETS1 alone (arbitrary fluorescence units); higher = stronger binding). Conditions: ETS1 concentration 1 nM; RUNX1 concentration 0 nM.
T1 sequence: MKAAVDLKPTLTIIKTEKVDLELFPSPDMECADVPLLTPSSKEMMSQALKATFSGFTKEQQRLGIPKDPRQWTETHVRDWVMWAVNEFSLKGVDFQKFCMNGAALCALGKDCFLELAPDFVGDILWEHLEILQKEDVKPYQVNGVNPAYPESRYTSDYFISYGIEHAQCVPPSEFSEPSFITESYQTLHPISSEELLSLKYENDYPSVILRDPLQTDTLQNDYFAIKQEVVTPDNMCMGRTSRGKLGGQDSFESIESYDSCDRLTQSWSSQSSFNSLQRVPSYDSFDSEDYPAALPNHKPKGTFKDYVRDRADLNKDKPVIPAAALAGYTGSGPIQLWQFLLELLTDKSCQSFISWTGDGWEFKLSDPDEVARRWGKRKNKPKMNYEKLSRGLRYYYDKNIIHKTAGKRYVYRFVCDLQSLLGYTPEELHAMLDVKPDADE
Experimental: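 gcPBM on 36-bp genomic-derived probes (partner site mutated) containing one ETS1 site and no RUNX1 site. Recombinant human ETS1 (1 nM) was incubated alone or with RUNX1 (25 nM) and detected by anti-ETS1 antibody fluorescence. Values are medians over 4 replicate spots (not normalised). The probes sit in constant array flanks that are not printed.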

Question: CTCAGCGGCAGCAAGCCCCACCCCGGAAGTCGGCTG was tested. Which ETS1 binding intensity did it give?
Answer: 1590

Question: CTTCCTTCCCTTCCTTCTGCTCCCTCCCAGAGCCGC was tested. Which ETS1 binding intensity did it give?
Answer: 852

Question: For CAACTCCGGCGCCCTCAGGCCACTTCCGCCTATGTA, which ETS1 binding intensity is on record?
Answer: 4590

Question: Which ETS1 binding intensity does the source give for CCGCCGACACACTTCCGGCGGCCACCAGAGGGTATT here?
Answer: 21200

Question: Which ETS1 binding intensity does the source give for CAGTCTGGCCATGAGGTGCCACTTCCTCTCTGGTTT here?
Answer: 1550

Question: For CGGGAATCCACGGAATTTACTGCCGGAAGTTCGGCG, which ETS1 binding intensity is on record?
Answer: 2700

Question: Which ETS1 binding intensity does the source give for CTGTCGTGACCCGGCAGGAGTAGCGTCGGAAGCAAT here?
Answer: 403

Question: Which ETS1 binding intensity does the source give for CTGCAGCGGGGATCCTTGGGGCCCTTCCGGTCGGTG here?
Answer: 2190

Question: For TTTCGAGAAAACCGGAAGTGCGTGGACACGCCCCGC, which ETS1 binding intensity is on record?
Answer: 31500

Question: For TTTAAGGTTCATGCTGTACTCAGAACATCCTGTTCT, which ETS1 binding intensity is on record?
Answer: 1150

Question: Which ETS1 binding intensity does the source give for TTGGTGACCTCTTCCTGTCCGCTGGGGTGTTGTTAC here?
Answer: 3680

Question: Which ETS1 binding intensity does the source give for GCCCTACCCAGCGGCGGCCGGACGCTTCGGCGCAGG here?
Answer: 435

Question: How did the ETS1 binding intensity turn out when TGTCTCATTTCCTGTAGGTAACAGGCACCAAAATAG was run?
Answer: 26500

Question: How did the ETS1 binding intensity turn out when CGTGTGAGGGGGCGCAAGGCAGCGGCAGCTTCCGCC was run?
Answer: 830

Question: With CGGGACAGCGACGGGCCAGGTGACCGGAAGAGGCCG as the sequence, how does the ETS1 binding intensity read?
Answer: 1770

Question: With GGCCAAGAAATCCACTCAGAGGAAATCACAGGCCTG as the sequence, how does the ETS1 binding intensity read?
Answer: 439

Question: Which ETS1 binding intensity does the source give for TACAGCTTCCTTCACCCCACTTGGGGCCTGGGTTAC here?
Answer: 1140

Question: Which ETS1 binding intensity does the source give for TCCGTGAGGTGCAGCAGGTCGGTAGGCGGGAAATGG here?
Answer: 378

Question: With CCAGACCCGGCGGAACTACCGTGCCCTCAAGGCAGC as the sequence, how does the ETS1 binding intensity read?
Answer: 477

Question: TTATCTGTCGTTCTTTTATGGGGTGGGCTTCCTCTG was tested. Which ETS1 binding intensity did it give?
Answer: 503

Question: Which ETS1 binding intensity does the source give for GATGGGCTGGGGATGTGGCCTGTTTGCCGCTGGCGA here?
Answer: 361

Question: Which ETS1 binding intensity does the source give for TTTCCACTTCCTGTTCTACTTGGGGCTACTGACTCA here?
Answer: 25500

Question: How did the ETS1 binding intensity turn out when CTTTTTGGTCTGCCAGGCACGGATTTCCGCCCACTC was run?
Answer: 1270

Question: For GAAGAGACTCCCGCCACCTTGGCCGTTTCCCCTGAT, which ETS1 binding intensity is on record?
Answer: 318

Question: How did the ETS1 binding intensity turn out when CCGCCCACTTCCGTGTGGCCGCCGATTGGTCTTGCC was run?
Answer: 7350

Question: For CCCACTTCCTGTCCCTGCATGCTCTGGGGCAGGCAG, which ETS1 binding intensity is on record?
Answer: 31100

Question: How did the ETS1 binding intensity turn out when CTCCCACGCTCCCCTTCCGGCCCCGCTGCGCTGTGA was run?
Answer: 3160

Question: With TATCATTTTTACGACAGAGGTACAGGAAATTGTTTC as the sequence, how does the ETS1 binding intensity read?
Answer: 733

Question: How did the ETS1 binding intensity turn out when TGGCCTCTTCGGCCCTGGCCTTGACTTCCTTTCCTC was run?
Answer: 362

Question: How did the ETS1 binding intensity turn out when CTGCCAGAGCACACAGTTTGCACTTCCGGGGCGGGC was run?
Answer: 2710

Question: GCGAGAGGGAGGAAGTGACTCACCAACCCCAACAAA was tested. Which ETS1 binding intensity did it give?
Answer: 2690

Question: For CTTAGCACTTGTAGTCAGCCTGCTTCCGGCTGTGGC, which ETS1 binding intensity is on record?
Answer: 2100

Question: How did the ETS1 binding intensity turn out when GAGAAACGTCAGGCATGGCCGGGCCACCAGGAAAAC was run?
Answer: 347

Question: Which ETS1 binding intensity does the source give for GACGGCCGCTTTTGGCGCGGGACTTCCTGCCTGGCC here?
Answer: 3070

Question: How did the ETS1 binding intensity turn out when ACTTGGCAGTTCCGGGTCCGCGCCCCAGCGCGCCAC was run?
Answer: 2630

Question: For TGACTTCCGGTCCGTAGTGGGGCCTTCGGTGGGAGT, which ETS1 binding intensity is on record?
Answer: 35800

Question: Which ETS1 binding intensity does the source give for GTTGCAAAGGCGCCTACAACTACTTCCGCTTCTAGT here?
Answer: 4670

Question: For TGCTGCACCCCAGCCCCTTTCTCTTCCGGTTCTAGG, which ETS1 binding intensity is on record?
Answer: 1850

Question: CCGCGTCCTCAGAGGTCCGGCCGGAAGTCACCTGAA was tested. Which ETS1 binding intensity did it give?
Answer: 8340 ± 1500

Question: CTCCGCTGTCCCCTGCAGGCACCGAGGGCGGAACCA was tested. Which ETS1 binding intensity did it give?
Answer: 347

Question: For AACTTCCTTCCCGAGAGCCTGAAGCAGCCGTAGGCC, which ETS1 binding intensity is on record?
Answer: 9120

Question: With CCGCGAACAGCAGAATTCCCGCCTTCCGCAGCCCGG as the sequence, how does the ETS1 binding intensity read?
Answer: 480 ± 6.2

Question: For CACCCTCACGGAAACAGCTGTGTGTAAGCACCTCCA, which ETS1 binding intensity is on record?
Answer: 585

Question: How did the ETS1 binding intensity turn out when GGGCCCACATCCGGCGCGCGCAACAGCAGCCTACTG was run?
Answer: 25800

Question: For TAAAATTTCGGGAGGGGACTTGGTCCTTCCTGTTGC, which ETS1 binding intensity is on record?
Answer: 735

Question: CGTACGCGCACTTCCGGTCTTTGTGACTTGCAGCTC was tested. Which ETS1 binding intensity did it give?
Answer: 38700

Question: AGCTTCCTGTTTGGCCTTGCTGATGTCACCCCATTA was tested. Which ETS1 binding intensity did it give?
Answer: 27600

Question: CAAAGTGATGGGGGAAATGGTTGTAGTTTTGGGTGG was tested. Which ETS1 binding intensity did it give?
Answer: 514

Question: How did the ETS1 binding intensity turn out when GGTCACGTGTCCACGGGGACCGGAAGTGGCGCCCGG was run?
Answer: 14400

Question: How did the ETS1 binding intensity turn out when TGCGCCAGCGGGAGGGAGCAGTTCCGGGTACGGTGC was run?
Answer: 563

Question: How did the ETS1 binding intensity turn out when CCTGGGGGGCCGGAAGCCCCGCTTCGGCCCCAGCCC was run?
Answer: 2820

Question: For GTGATAAGAACGACAGGCCACTTCCCAAAGATCAAA, which ETS1 binding intensity is on record?
Answer: 531

Question: Which ETS1 binding intensity does the source give for GTCTTACTTCCTGTCCCCGCCCACCTCGACTGTCTT here?
Answer: 22700

Question: ACCCACTTCCTGTTAGAGCATCTTTGCAACCCCAGG was tested. Which ETS1 binding intensity did it give?
Answer: 30200

Question: AAACCAGAGGAAGTGGATTCCAACTACAAACCTCAC was tested. Which ETS1 binding intensity did it give?
Answer: 1830

Question: How did the ETS1 binding intensity turn out when GCCCGGCTTAGCCGCGTCGCGGAAGTCCGCTCTCTG was run?
Answer: 397

Question: CTCCAAGCCCAGAGAGCACCCCTTCCTGCCCGGACA was tested. Which ETS1 binding intensity did it give?
Answer: 737

Question: Which ETS1 binding intensity does the source give for CTGCACTTCCGGTCAGGCGGTCGGGCTGAGGGGCCC here?
Answer: 36600

Question: For TTCAGGCGGCAAAGAACAGACCTGCAGGAGGAAATA, which ETS1 binding intensity is on record?
Answer: 404

Question: For CCCTCCGGCCCTCAGCCCTGCCCAAACGGAAGTGCT, which ETS1 binding intensity is on record?
Answer: 787

Question: How did the ETS1 binding intensity turn out when ATTACATCCGGGCTCCGCGACACGCCCGAACCCCAA was run?
Answer: 25300

Question: How did the ETS1 binding intensity turn out when CCCAATTTCCTTTGCTCTGCTGTCTGCCAACCCCAA was run?
Answer: 3560

Question: How did the ETS1 binding intensity turn out when GACGCAGCCCCAGAGCGATTCGCGTCCCGGAAGCGG was run?
Answer: 491

Question: With TATCAGCTTCCGACGTGCCCCTCGGTATCTGGACTA as the sequence, how does the ETS1 binding intensity read?
Answer: 1600

Question: For CTCCCCCAGCACATCCTCTGCCACTGCTGCCTTTCC, which ETS1 binding intensity is on record?
Answer: 1720

Question: AGACCCTGTTGTCACATGGCAGGAAGTCTGCAGGTT was tested. Which ETS1 binding intensity did it give?
Answer: 1060

Question: Which ETS1 binding intensity does the source give for CTCTTGGCGGACGTTCCACATTGCCACTGACTTTGT here?
Answer: 616

Question: With GCAGATATCACAGACTCTCTCCTTTCCTGCTGAATA as the sequence, how does the ETS1 binding intensity read?
Answer: 546

Question: GTGAGCTTCCCGGCGCGCGGGGGGCGGTGCGCCTTC was tested. Which ETS1 binding intensity did it give?
Answer: 797

Question: With CAGCATGAGGGTGCACACACCGCTTCCTTAGAGGTT as the sequence, how does the ETS1 binding intensity read?
Answer: 757

Question: AAACTACTTCCCCATATCATCTGTAGCTTGCACAAC was tested. Which ETS1 binding intensity did it give?
Answer: 1180

Question: Which ETS1 binding intensity does the source give for CACGGTCTTTGCCGCTCAGCTTCCCGGAGTCCGCGC here?
Answer: 458

Question: For TGCGCTCGATTGTGAGCGGGGGCGGAAAGAGGCGCC, which ETS1 binding intensity is on record?
Answer: 471

Question: How did the ETS1 binding intensity turn out when AGCGCTTCCTGGCTCCGGCCCCGCCCCTGCAGTCGG was run?
Answer: 6440

Question: With CACTTCCGGGTCGTCAGCTCAGTTCTGCTGTTTCTG as the sequence, how does the ETS1 binding intensity read?
Answer: 26000

Question: CACTTCCTCCTCGGGGGCCTCAGAAAATCACAGGGC was tested. Which ETS1 binding intensity did it give?
Answer: 13200

Question: TGAACTCCGCCCAGCGCGATCCGGAAGCCTAGCGCC was tested. Which ETS1 binding intensity did it give?
Answer: 443

Question: Which ETS1 binding intensity does the source give for CCTGACTTCCTCCTCCCCCTCCCGCCCCAATTCCGC here?
Answer: 4620

Question: How did the ETS1 binding intensity turn out when GGCTGCGACTTCCGGACTGCTCCTGGCCGCTGGGGG was run?
Answer: 22900 ± 1200

Question: For ACTCACTTCCGTTTAGCTTATCAACTACCAAGAGAC, which ETS1 binding intensity is on record?
Answer: 35500

Question: With TTCAGGTGACTTCCGGCCGGACCTCTGAGGACGCGG as the sequence, how does the ETS1 binding intensity read?
Answer: 24100 ± 4200

— the supplement of paper PMC10681739
